Source: PubChem (Broad Institute)
INS-1E GSIS act – primary screen for activators of insulin secretion dependent on glucose, INS-1E cells, GLuc reporter luminescence; INS-1E GLuc reporter insulin secretion, 2-3 h; 0.61% of 370,000 active; activation, % at 16.6 µM; AID 743287;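 active = lowest replicate activation of at least 40%, so every replicate reaches that level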;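 also: 0% = median of neutral control wells and 100% = median of IBMX positive control wells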
FGF22 binding – FGF22 (human) thermal shift binding. Q9HCT0. recombinant FGF22 thermal shift, SYPRO orange fluorescence; percent of sucrose octasulfate shift, DMSO zero. activity (Tm shift, normalised), % at 9.99 µM. 1.5% of 340,000 active;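 active = mean Tm shift, scaled 0 neutral to 100 positive control, at about 1.3% or above, every replicate too, limit read from the data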
Target sequence (Q9HCT0 whole entry, looked up): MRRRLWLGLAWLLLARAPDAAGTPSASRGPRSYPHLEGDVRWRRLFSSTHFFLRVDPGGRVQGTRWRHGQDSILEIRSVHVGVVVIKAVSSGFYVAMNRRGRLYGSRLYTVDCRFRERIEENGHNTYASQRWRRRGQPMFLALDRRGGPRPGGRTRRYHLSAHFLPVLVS
ERAP1 HTS inh – ERAP1 (human) enzyme inhibition. 0.15% of 340,000 active. inhibition, % at 10.7 µM. AID 652197. Q9NZ08. recombinant ERAP1, Leu-AMC fluorescence, 60 min;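 active = mean replicate inhibition of at least 30%, or all replicates individually reaching that 30% level; inactive = mean below 30% and not every replicate reaching it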;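 also: 0% = neutral control wells and 100% = L-leucinethiol positive control wells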
CASP6 VEID inh – caspase-6 (human) enzyme inhibition | inhibition, % at 12.5 µM | 0.53% of 350,000 active | purified caspase-6, Z-VEID-R110 cleavage fluorescence;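 active = mean inhibition across replicates at least about 35%, with every replicate also reaching that limit, limit read from the data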;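 also: 0% = median of neutral control wells and 100% = no fluorescence left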
SIRT5 inh – blocks human SIRT5 desuccinylation of peptide | Purified SirT5, succinyl-peptide AMC, trypsin-coupled fluorescence | inhibition, % at 15 µM | 1.1% of 330,000 active; in the data active = inhibition above about 15%
Target sequence (Q9NXA8 whole entry, looked up): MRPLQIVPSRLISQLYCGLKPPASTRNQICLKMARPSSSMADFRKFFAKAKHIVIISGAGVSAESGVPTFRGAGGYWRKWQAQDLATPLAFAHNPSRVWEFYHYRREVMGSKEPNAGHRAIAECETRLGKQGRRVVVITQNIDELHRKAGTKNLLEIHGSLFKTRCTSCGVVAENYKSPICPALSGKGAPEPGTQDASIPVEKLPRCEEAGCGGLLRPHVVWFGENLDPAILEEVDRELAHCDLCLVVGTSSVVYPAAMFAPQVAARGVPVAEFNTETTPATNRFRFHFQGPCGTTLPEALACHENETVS
* hit, by the source's call; x = no result shown. In the library only some 3.3% were active in any assay of this set; here they are far more common.

SMILES	INS-1E GSIS act	FGF22 binding	ERAP1 HTS inh	CASP6 VEID inh	SIRT5 inh
CCOC(=O)c1[nH]cnc1C(=O)NC(C)C	41*	x	x	x	x
CCOc1cc(/C=N/NC(=O)C(N)=O)cc(Br)c1O	1	43*	-3	-2	9
CCc1ccc(S(=O)(=O)/N=C2\C=C(Nc3ccc(C(=O)O)cc3)C(=O)c3ccccc32)cc1	-23	0	7	97*	2
CCC(=O)N1[C@@H]2c3ccc(-c4ccccc4)c(=O)n3C[C@@H]2[C@@H](CO)[C@@H]1C(=O)N(C)C	4	0	x	x	x
C[C@@H]1CCCCO[C@@H](CN(C)Cc2ccc(C(=O)O)cc2)[C@@H](C)CN([C@@H](C)CO)C(=O)c2cc(NS(=O)(=O)c3ccc(F)cc3)ccc2O1	3	0	-1	1	3
CNC(=O)C[C@H]1CC[C@@H]2[C@H](COc3ccc(NC(=O)Nc4ccccc4F)cc3C(=O)N2C)O1	5	0	-1	1	-5
CCN(CC)CCNCc1ccc(Br)cc1OCC(=O)NCc1ccccc1	62*	0	x	-9	1
OC[C@@H]1[C@@H](c2ccc(C#CC3CCCC3)cc2)[C@@H]2CN(CCC(F)(F)F)CCCCN12	46*	0	0	4	2
CO[C@@H]1CN(C)C(=O)c2ccc(NC(=O)c3ccc(F)cc3)cc2OC[C@H](C)N(C(C)=O)C[C@@H]1C	7	0	-2	0	-3
CC(C)CC#Cc1ccc2c(c1)O[C@@H](CN(C)C(=O)NC(C)C)[C@H](C)CN([C@H](C)CO)S2(=O)=O	-27	0	0	2	4
Cc1ccc(NS(=O)(=O)c2ccc(C(=O)OCC(=O)Nc3cc(C)on3)cc2)cc1	-14	43*	7	1	0
COc1ccc(N=N/C(=C\O)C(=O)c2ccco2)cc1	-29	43*	4	0	2
Cc1ccccc1-c1ccc([C@@H]2[C@H](CO)N3CCCCN(C(=O)Nc4ccc(F)cc4)C[C@@H]23)cc1	-17	-1	1	0	17*
C[C@H]1CN([C@@H](C)CO)C(=O)Cc2cc(NS(=O)(=O)c3ccc(F)cc3)ccc2O[C@@H]1CN(C)C(=O)Nc1ccc(C(F)(F)F)cc1	-17	0	-1	x	1
Oc1cc2c(cc1O)C1c3ccc(O)c(O)c3OCC1(O)C2 (stereo unspecified)	-14	0	9	42*	1
CCCNC(=O)N1C[C@H](O)COC[C@@H]2O[C@@H](CC(=O)N[C@H]3CCN(Cc4ccccc4)C3)CC[C@H]21	1	0	2	4	-2
COc1cc(NS(=O)(=O)c2ccc(Nc3nc(-c4cccc([N+](=O)[O-])c4)cs3)cc2)nc(OC)n1	-6	0	-2	7	19*
CC(C)CN(C(=O)C1CC1)C1CCS(=O)(=O)C1 (stereo unspecified)	7	0	0	6	14
CCOC(=O)c1sc(NC(=O)C2C3C=CC(C3)C2C(=O)O)nc1C (stereo unspecified)	4	0	3	55*	1
CCN1C(=O)C(CC(=O)Nc2ccc(OC)cc2)N(Cc2ccc(OC)c(OC)c2)C1=S (stereo unspecified)	-18	x	x	-1	1
C=CCNC(=O)[C@H]1[C@@H]2C(=O)O[C@@H](c3ccccc3)[C@@H](c3ccccc3)N2[C@@H](c2ccccc2OCCO)[C@]12C(=O)Nc1ccc(C#CC3(O)CCCCCC3)cc12	x	33*	2	1	17*
C[C@@H]1CCCCO[C@H](CN(C)C)[C@H](C)CN([C@@H](C)CO)C(=O)c2cc(NS(=O)(=O)c3ccc(Cl)cc3)ccc2O1	4	x	x	x	x
O=C(N/N=C/c1ccc2c(c1)OCO2)c1ccc(Cl)cc1Cl	58*	0	-1	-5	-2
CN(C)C(=O)C[C@H]1CC[C@@H]2[C@H](COC[C@@H](O)CN2S(=O)(=O)c2ccccc2)O1	3	0	-1	-1	-3
CCCc1cc(=O)oc2cc(C)cc(OCC(=O)NC(Cc3ccc(Cl)cc3)C(=O)O)c12 (stereo unspecified)	12	0	4	4	-14
SMILES	INS-1E GSIS act	FGF22 binding	ERAP1 HTS inh	CASP6 VEID inh	SIRT5 inh
C[C@@H]1CN([C@@H](C)CO)C(=O)Cc2cc(NC(=O)Nc3ccc(C(F)(F)F)cc3)ccc2O[C@H]1CN(C)S(=O)(=O)c1ccc(F)cc1	8	x	x	x	x
Cc1cc(C)n2c(Nc3ccc4c(c3)OCCO4)c(-c3ccccn3)nc2n1	-15	0	54*	-3	x
COc1ccccc1NC(=O)C(C)OC(=O)CCC1CCCCC1 (stereo unspecified)	1	0	-3	53*	-3
O=C(OCC1OC(n2ccc(=O)[nH]c2=O)C2OC12)c1ccccc1 (stereo unspecified)	12	43*	1	3	x
C[C@@H](O)C#Cc1ccc([C@@H]2[C@H](CO)N3CCCCN(CC4CC4)C[C@@H]23)cc1	1	0	-1	-2	4
COCCn1c(SCC(=O)N2CCCCC2)nc2c(c1=O)SCC2	0	0	-1	0	2
CO[C@H]1CN(C)C(=O)c2ccc(NC(=O)c3ccccc3F)cc2OC[C@H](C)NC[C@H]1C	1	0	0	0	-1
COc1ccc(NC(=O)N(C)C[C@H]2Oc3cc(C#CCC(C)C)ccc3S(=O)(=O)N([C@H](C)CO)C[C@H]2C)cc1	-41	0	-1	2	25*
COc1ccc(S(=O)(=O)N(C)C[C@@H]2OCc3ccccc3-c3c(n(C)c4ccccc34)C(=O)N([C@H](C)CO)C[C@H]2C)cc1	-7	0	-1	-3	16*
Cc1cccn2c(=O)c3cc(C(=O)N4CCOCC4)n(C)c3nc12	19	0	-21	1	-9
Cc1nn(C)cc1NC(=O)C[C@@H]1CC[C@H]2[C@H](COc3ccc(NC(=O)C4CCOCC4)cc3C(=O)N2C)O1	3	0	0	2	-1
COc1ccccc1C1CC(c2ccc(Br)cc2)=NN1C(=O)c1cccnc1 (stereo unspecified)	-20	x	x	x	x
O=C(Cc1ccccn1)N[C@H]1CC[C@H](CCNC(=O)c2cc(Cl)cc(Cl)c2)O[C@@H]1CO	10	0	-1	0	-3
COc1ccc(CCN2C(=O)CS/C2=N\NC(=O)c2cccs2)cc1OC	29	44*	0	1	0
CN1CCN(C(=O)/C(=C\c2cccnc2)NC(=O)c2cccc(Br)c2)CC1	24	1.4*	-3	34	-3
Cc1noc(C)c1S(=O)(=O)N(C)C[C@@H]1Oc2ccc(NC(=O)C3CC3)cc2CC(=O)N([C@@H](C)CO)C[C@H]1C	-8	-1	3	-2	6
COc1cc2c(cc1OC)CN(C(=O)Cc1ccccc1)CC2	63*	0	-1	5	-6
O=C(CSc1ccc2ccccc2n1)NCc1ccc2c(c1)OCO2	3	43*	1	-1	-2
COc1ccc(S(=O)(=O)Nc2ccc3c(c2)OCO3)cc1OC	43*	x	5	7	4
CCOC(=O)c1nn(-c2ccccc2)c2nc(Nc3ccccc3)cc(=O)n12	78*	x	x	x	x
O=C(NCc1ccccc1)C(c1ccco1)N1CCN(C(=O)C2CCCO2)CC1 (stereo unspecified)	-10	0	-2	0	-3
N#C[C@@H]1[C@@H](c2ccc(-c3ccncc3)cc2)[C@@H](CO)N1C(=O)C1CCCC1	5	0	3	0	2
CCCCNC(=O)CN1C(=O)NC(CCc2ccccc2)C1=O (stereo unspecified)	x	43*	6	0	1
CS(=O)(=O)N1CCCCC1c1cc(C(=O)Nc2cccc(C#N)c2)no1 (stereo unspecified)	41*	0	-2	-1	x
O=C(C[C@H]1CC[C@H]2[C@@H](COC[C@@H](O)CN2C(=O)Nc2ccccc2)O1)NCc1ccccc1F	-7	0	-3	0	-6
O=C(Cn1cnc2ccccc21)Nc1cccc([N+](=O)[O-])c1	-2	0	1	-2	-3
CCS(=O)(=O)c1ncc(Cl)c(C(=O)Nc2ccc(C)cc2)n1	63*	0	3	1	2
